Measurements taken from PubChem BioAssay (NCI).
This is part of a sample that, as a whole, favours compounds with a hit. Of some 79,000 tested, about 15% had one in any assay. The source made the active and inactive calls. Cut-off read from the data, not from the text of the source: active = growth inhibition above about 70%; inactive = the rest.

Legend:
[1] = NCI Yeast Anticancer Drug Screen. Data for the rad50 strain (AID 155);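 note: 0% = growth of vehicle-only cultures of the same strain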; conditions: S. cerevisiae rad50 strain growth inhibition; at 50.0 µM; hits give high values
How it was run: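 DNA repair mutant yeast, compound exposure, growth read-out; inhibition is taken relative to vehicle.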

[2] = NCI Yeast Anticancer Drug Screen. Data for the mec2-1 strain (AID 157); conditions: S. cerevisiae mec2-1 strain, at 50.0 µM, hits give high values
How it was run: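 Strain: mec2-1 (DNA repair/cell cycle alteration). Compound exposure, then growth measured; inhibition expressed relative to vehicle.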

[3] = NCI Yeast Anticancer Drug Screen. Data for the sgs1 mgt1 strain (AID 161);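 note: 0% = growth of cultures given vehicle only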; conditions: S. cerevisiae sgs1 mgt1 strain, at 50.0 µM, hits give high values
How it was run: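 Read-out: growth inhibition vs vehicle controls. Cells: mutant yeast strain deficient in DNA damage repair.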

[4] = NCI Yeast Anticancer Drug Screen. Data for the cln2 rad14 strain (AID 165);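 note: 0% = growth equal to vehicle treated cultures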; conditions: S. cerevisiae cln2 rad14 strain, at 50.0 µM, hits give high values
How it was run: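 Compounds are applied to the cln2 rad14 yeast strain, and growth is then compared with that of vehicle-treated cultures to give inhibition.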

[5] = NCI Yeast Anticancer Drug Screen. Data for the bub3 strain (AID 167); conditions: S. cerevisiae bub3 mutant strain, at 50.0 µM, hits give high values
How it was run: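 In this screen, a yeast mutant lacking normal mitotic checkpoint function is challenged with compound. Relative growth versus vehicle gives the inhibition value.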

[6] = NCI Yeast Anticancer Drug Screen. Data for the mlh1 rad18 strain (AID 175); conditions: S. cerevisiae mlh1 rad18 strain growth inhibition; at 50.0 µM; hits give high values
How it was run: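 Read-out is yeast growth inhibition, calculated against vehicle-only controls. The compound was applied to a strain engineered with DNA damage repair alterations.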

Measured: growth inhibition

O=C(CC(=O)n1nc(-c2ccccc2)c(N=Nc2ccccc2Cl)c1-c1ccccc1)Nc1ccc(Cl)cc1
inactive: [1] -9.5% | [2] 8.45% | [3] -3.95% | [4] 13.9% | [5] -18.7% | [6] -8.65%

Cc1[nH]c(=O)[nH]c1C(=O)c1ccc(-n2ccnc2)cc1
inactive: [1] -1.45% | [2] -9.75% | [3] 16.1% | [4] 16.2% | [5] 5.25% | [6] -9.15%

O=c1[nH]cc(C2OCC(O)C(O)C2O)c(=O)[nH]1 (configuration not stated)
inactive: [1] 1.45% | [2] -14.4% | [3] 0.5% | [4] 1.95% | [5] -19.1% | [6] -32.5%

O=C1c2ccccc2N2Oc3ccccc3C12c1ccccc1 (configuration not stated)
inactive: [1] -3.45% | [2] -13.2% | [3] -16% | [4] 0.55% | [5] -21.2% | [6] 18.8%

CCCCCCCC/C=C\CCCCCCCC(=O)NCCN(CC)CC
active: [1] 98.7% | [2] 99.3% | [3] 99.3% | [4] 96.8% | [5] 98.7% | [6] 98.8%

CCOc1cccc(-c2ccccc2)c1
inactive: [1] 18.3% | [2] 17.6% | [3] 16.9% | [4] 9.35% | [5] 1.1% | [6] -0.35%

CCOC(=O)c1ccc(N[C@@H]2c3cc4c(cc3C(c3cc(OC)c(O)c(OC)c3)[C@H]3C(=O)OCC32)OCO4)cc1 (some centres not stated)
active: [1] 85.6% | [2] 91.7% | [3] 89.2% | [4] 87.5% | [5] 88% | [6] 88.8%

C/C(=N/Nc1ccc([N+](=O)[O-])cc1[N+](=O)[O-])C(C)(C)C
inactive: [1] -3.05% | [2] -13.2% | [3] 0.35% | [4] 3.15% | [5] -8.75% | [6] -13.2%

CC1(C)OC(=O)c2c(cc(N3CCOCC3)oc2=O)O1
inactive: [1] 3.35% | [2] -2.9% | [3] 1.35% | [4] 9.55% | [5] 11.1% | [6] -1.25%

[Cl][Pt+2][Cl].[NH-]CC1([NH-])CCCCC1
inactive: [1] -10.2% | [2] 14.1% | [3] -19.6% | [4] -2.8% | [5] -5.6% | [6] -31.9%

CCOc1ccccc1/C=N/NS(=O)(=O)c1ccc([N+](=O)[O-])cc1
inactive: [1] -19.2% | [2] -23.1% | [3] 2.55% | [4] -18.6% | [5] 12.9% | [6] -14.2%

CN(C)C=Nc1c(Br)cc(Br)c2nonc12
inactive: [1] -26.7% | [2] -31.1% | [3] -32.5% | [4] -23.8% | [5] -22.9% | [6] -8.45%

CCn1c(=O)ccc2ccc(N(CCO)CCO)nc21
inactive: [1] -19.9% | [2] 8.3% | [3] -0.15% | [4] -3.6% | [5] -9% | [6] 10.1%

COc1cc(C#N)cc(OC)c1
inactive: [1] -17.4% | [2] -16.4% | [3] -26.9% | [4] 3.6% | [5] -12.1% | [6] -5.5%

CC(=O)[C@H]1CC[C@H]2[C@@H]3CC=C4N(CCO)C(=O)CC[C@]4(C)[C@H]3CC[C@]12C
inactive: [1] -18.9% | [2] -1.4% | [3] 14.8% | [4] -28.1% | [5] 25.9% | [6] 13.3%

CN1C(=O)N/C(=C\c2ccc(S(=O)(=O)N/N=C/c3ccccc3)cc2)C1=O
inactive: [1] 16.4% | [2] 44.9% | [3] 20.1% | [4] -2.55% | [5] 2.75% | [6] 39.9%

CC(=O)NC(Cc1ccccc1)C(=O)NN (configuration not stated)
inactive: [1] 7.15% | [2] -8.3% | [3] -11.2% | [4] -0.35% | [5] -6.55% | [6] -22.3%

CN(CCC(=O)O)S(=O)(=O)c1ccccc1
inactive: [1] -13.1% | [2] -17.2% | [3] -10.6% | [4] -9.1% | [5] -46.4% | [6] -3.8%

CN(C)/N=N/c1nc2c(c(=O)n(C)c(=O)n2C)n1C
inactive: [1] -2.25% | [2] 20.2% | [3] -8.8% | [4] 5.05% | [5] -5.4% | [6] 15.7%

Ic1ccc(N=Nc2ccccc2)cc1
inactive: [1] -8% | [2] -11.9% | [3] -5.35% | [4] -70.3% | [5] 25.3% | [6] -12.5%

Nc1nc(-c2cc(C(c3ccccc3)c3ccccc3)nc(N)n2)cc(C(c2ccccc2)c2ccccc2)n1
inactive: [1] -6.45% | [2] 13.8% | [3] -24.6% | [4] 3.45% | [5] -2.3% | [6] 9.95%

CN(C)c1ccc(/C=C/C(=O)/C=C/c2ccc(N(C)C)cc2)cc1
inactive: [1] -13.5% | [2] -2% | [3] -13.8% | [4] 7.6% | [5] -12.2% | [6] -8.9%

C=C(CO)[C@H]1Oc2ccc(C(C)=O)cc2[C@@H]1O
inactive: [1] -16.1% | [2] -10.1% | [3] -24.6% | [4] 6.85% | [5] -10.7% | [6] -12.5%

CC(=O)OCCc1cccc(C)c1
inactive: [1] 3.9% | [2] -17.9% | [3] -4.8% | [4] -30.4% | [5] -10.7% | [6] 7.3%

CCC(c1ccc(N(CC)CC)cc1[N+](=O)[O-])c1ccc(N(CC)CC)cc1[N+](=O)[O-]
inactive: [1] 29% | [2] 26.4% | [3] 44.5% | [4] 36.5% | [5] 28.9% | [6] 20.1%

Brc1ccccc1C=NC12CC3CC(CC(C3)C1)C2
inactive: [1] -2.55% | [2] -7.5% | [3] 2.25% | [4] -55.1% | [5] -3.45% | [6] -5%

O=c1c2cccnc2ncn1CCCN1CCCCC1
inactive: [1] -23.8% | [2] 1.85% | [3] 9.25% | [4] -7.5% | [5] 5.65% | [6] -6.25%

CC1(C)N=C(N)N=C(N)N1c1ccc(CN)cc1
inactive: [1] 19.8% | [2] 7% | [3] -18.4% | [4] -6.8% | [5] -2.3% | [6] 19.3%

CN(C)CCNc1ccc(CO)c2sc3ccc(O)cc3c(=O)c12
inactive: [1] 11.4% | [2] -3.65% | [3] 12.1% | [4] -32% | [5] 12.2% | [6] -9.25%

O=C(c1ccccc1)C1C(/C=C/c2ccccc2)C(C(=O)c2ccccc2)C1/C=C/c1ccccc1 (configuration not stated)
inactive: [1] 41.2% | [2] -7.1% | [3] 11.8% | [4] 0.4% | [5] -4.5% | [6] 3.25%

O=C1Nc2ccccc2N=NN1CCCl
inactive: [1] 22.2% | [2] 6.4% | [3] -2.85% | [4] 1.85% | [5] -7.3% | [6] -18.4%

O=C(NNC(=O)c1cccc(F)c1)c1ccccc1
inactive: [1] -25.8% | [2] -4.25% | [3] -22.9% | [4] -6.05% | [5] -12.8% | [6] 5.2%

COC1(C)C=NCC(C)(C)NC(=O)C(C)(OC)C=NCC(C)(C)NC1=O (configuration not stated)
inactive: [1] -12.4% | [2] -27.6% | [3] -29.4% | [4] -16.4% | [5] -21.6% | [6] -26.5%

N/N=C(/CC(O)(C(F)(F)F)C(F)(F)F)c1ccccc1
inactive: [1] -10.8% | [2] -24.9% | [3] -13.9% | [4] -3.7% | [5] 3% | [6] 2.65%

CC(O)C(=O)N1CCCCC1 (configuration not stated)
inactive: [1] 13.7% | [2] 9.5% | [3] -3.95% | [4] -8.35% | [5] 10.6% | [6] -23.1%

CC12CCC(=O)[C@@]1(C)CCCC2O (some centres not stated)
inactive: [1] -34.2% | [2] -34.4% | [3] -12.8% | [4] -34.6% | [5] -26.8% | [6] -32.2%

COc1c(O)c(O)c2c(c1O)C(=O)c1cc(C)cc(O)c1C2=O
inactive: [1] -16.3% | [2] -27% | [3] -22.7% | [4] -8.45% | [5] -30% | [6] -19.4%
